A selection: hits, their analogues and other compounds. The true share with any hit is near 7.9%.
HT1080 IDH1KD tx: kills HT-1080 cells with IDH1 knockdown | HT-1080 IDH1 knockdown viability, ATP luminescence, 48 h | Potency, µM (top dose mostly 46.1 µM), most hits filed as cytotoxic | 360,000 compounds, 2% hits | AID 686971
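CellTiter-Glo luminescence after 48 h compound exposure at 37 degrees C of IDH1-knockdown HT-1080 cells in 5% FBS RPMI. %Activity scaled between DMSO wells and cell-free media wells, with curves fitted and assigned curve classes.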
KB-3-1 cytotox: kills parental KB-3-1 adenocarcinoma cells; KB-3-1 viability, CellTiter-Glo ATP luminescence, 72 h; Potency, µM (highest dose often 46.1 µM), hits mostly cytotoxic; 400,000 compounds, 1.4% hits; further: nearly all actives have a fitted effect of over 60% in size
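72 h, 37 °C compound treatment of KB-3-1 parental cells; CellTiter-Glo added, 10 min, luminescence read. Data corrected against DMSO-only plates and normalized before curve fitting.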
MCF10A rerep: inducers of DNA re-replication in MCF 10A breast cells | MCF 10A DNA re-replication, Hoechst nuclear intensity, 48 h | 350,000 compounds, 2.9% hits | Potency, µM (series often up to 46.1 µM), actives largely listed as activators | AID 624296; further: nearly all actives have a fitted effect of over 50% in size
KB-V1 MDR tox: KB-V1 MDR subline cytotoxicity; Potency, µM (top dose mostly 46.1 µM), most hits filed as cytotoxic; KB-V1 MDR cells viability, CellTiter-Glo, 72 h; 400,000 compounds, 3.4% hits; further: nearly all actives have a fitted effect of over 60% in size
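KB-V1, DMEM (no phenol red) + 10% FBS; cpd pin-transferred, titration series; 72 h, 37 degrees C; CellTiter-Glo, luminescence. Data normalized, curve-fit.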
HT1080-NT tox: kills 2HG-producing HT-1080-NT fibrosarcoma cells; 360,000 compounds, 1.6% hits; Potency, µM (top dose mostly 46.1 µM), most hits filed as cytotoxic; HT-1080-NT fibrosarcoma viability, CellTiter-Glo ATP luminescence, 48 h;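 further: NT is the 2HG producing partner of a matched IDH1 knockdown line; nearly all actives have a fitted effect of over 55% in size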
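Read-out is CellTiter-Glo luminescence after 10 minutes at room temperature, following 48 hours' compound treatment of HT-1080-NT cells (750 cells/well, RPMI, 5% FBS, 37 degrees C).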
SW480 rereplic: induces DNA re-replication in SW480 colon adenocarcinoma cells; SW480 DNA re-replication, Hoechst DNA content imaging, 48 h; Potency, µM (doses to about 46.1 µM), usual class: activators; 340,000 compounds, 1.8% hits; AID 624297; further: nearly all actives have a fitted effect of over 55% in size
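Readout is total intensity of Hoechst-stained nuclei, excited at 405 nm and collected at 500-530 nm. Compound treatment lasted 48 hr at 37 C in 5% CO2 before staining.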
Of the large screens only hits and unclear results are named; the others gave an inactive call. The call rests on the fitted dose curve; in most records, active means well fitted curve in the direction sought with a large enough effect; inconclusive means small, poorly fitted or top-dose-only effect, or another doubt; inactive means no such curve, though single readings can be large; an effect the other way counts as inactive or inconclusive.

COc1ccc(C2C(O)C(c3c[nH]c4ccccc34)=NN2C(=O)CCl)cc1 (configuration not stated)	HT1080 IDH1KD tx 0.65µM, KB-3-1 cytotox inconclusive, MCF10A rerep 4.6µM, KB-V1 MDR tox 15µM, HT1080-NT tox 0.46µM, SW480 rereplic 1.3µM
CC(/C=N/NC(=O)c1n[nH]c2c1CCC2)=C\c1ccccc1	HT1080 IDH1KD tx 0.37µM, KB-3-1 cytotox 0.33µM, MCF10A rerep 0.26µM, KB-V1 MDR tox 0.21µM, HT1080-NT tox 0.18µM, SW480 rereplic 0.73µM
COc1ccccc1C(=O)NNC1=C(C(=O)C(F)(F)F)CCC1	HT1080 IDH1KD tx 2.2µM, MCF10A rerep 4.1µM, HT1080-NT tox 3.5µM, SW480 rereplic 2.6µM
CN(C)C(=O)NC1c2ccccc2-c2ccccc21	none
O=C(CSc1nnc(-c2ccccn2)o1)Nc1ccccc1F	none
CC(=O)Nc1ccc(CC(=O)NCCC(c2ccccc2)c2ccccc2)cc1	HT1080 IDH1KD tx 33µM, MCF10A rerep inconclusive, HT1080-NT tox 26µM, SW480 rereplic 21µM
CSc1cc(-c2ccc(Cl)cc2)c(C(=O)NC(C)C)s1	MCF10A rerep inconclusive, SW480 rereplic inconclusive
O=C(Nc1ccccc1Oc1ccccc1)c1cc([N+](=O)[O-])ccc1Cl	KB-3-1 cytotox inconclusive, MCF10A rerep inconclusive, KB-V1 MDR tox inconclusive, SW480 rereplic inconclusive
Cc1ccnc(N2CCCC(C(=O)Nc3ccc(C)c(C)c3)C2)n1 (configuration not stated)	MCF10A rerep 16µM
CC1CCC(C(C)C)C(OC(=O)Cn2c(-c3ccc(Cl)cc3)[n+](C)c3ccccc32)C1 (configuration not stated)	HT1080 IDH1KD tx 5.8µM, KB-3-1 cytotox inconclusive, MCF10A rerep inconclusive, HT1080-NT tox 5.8µM, SW480 rereplic inconclusive
CC(O)(c1ccc(F)c(F)c1)c1nc(-c2cccc(C(F)(F)F)c2)cs1 (configuration not stated)	HT1080 IDH1KD tx inconclusive, HT1080-NT tox inconclusive (no result: MCF10A rerep, SW480 rereplic)
CCSC1=N/C(=C\c2ccccc2)C(=O)N1	none
Cc1cccc(C(=O)Oc2ccccc2/C=N/Nc2ccc([N+](=O)[O-])cc2)c1	KB-3-1 cytotox inconclusive, MCF10A rerep inconclusive, SW480 rereplic 13µM
O=C(Nc1ccnn1C1CCN(Cc2cccc(O)c2)CC1)C1CCCC1	none
O=C(NCCO)c1ccc2nc(-c3ccco3)c(-c3ccco3)nc2c1	none
Cc1cccc(OCCNc2cc(N3CCN(C)CC3)ccc2[N+](=O)[O-])c1	KB-3-1 cytotox inconclusive, KB-V1 MDR tox 16µM, SW480 rereplic inconclusive
CCOc1ccc(CNC(=O)CN2C(=O)CCn3nc(-c4cn(C)c5ccccc45)cc32)cc1OC	none (no result: HT1080 IDH1KD tx, MCF10A rerep, HT1080-NT tox, SW480 rereplic)
O=C(NCc1ccco1)c1cccc2c1C(=O)c1ccc(N3CCC(Cc4ccccc4)CC3)cc1S2(=O)=O	MCF10A rerep inconclusive, SW480 rereplic inconclusive
C=CCN1N=C(/C=C/c2ccc(OC)cc2)CCC1=O	KB-V1 MDR tox inconclusive
O=C(Nc1ccc(Nc2ccccc2)cc1)c1cc([N+](=O)[O-])ccc1Cl	HT1080 IDH1KD tx 18.4µM, HT1080-NT tox inconclusive
COc1ccc(-c2cc(C(F)(F)F)nc(S(=O)(=O)CCC(=O)N3CCOCC3)n2)cc1	KB-3-1 cytotox inconclusive, MCF10A rerep 8.2µM, KB-V1 MDR tox inconclusive, SW480 rereplic inconclusive
COC(=O)CCCCCN1C(=O)/C(=C\c2ccncc2)SC1=S	MCF10A rerep 26µM
COc1ccc(CNc2ccccc2C(=O)NCc2ccccc2)cc1COc1ccc(NC(C)=O)cc1	none (no result: KB-3-1 cytotox, MCF10A rerep, KB-V1 MDR tox, SW480 rereplic)
O=C1OCCN1C(=O)[C@H]1[C@H](c2ccc(Cl)cc2)C(c2cccc(Cl)c2)=NN1c1ccccc1	MCF10A rerep inconclusive, SW480 rereplic 12µM
CC(C)Sc1nc2ccccc2c(=O)[nH]1	none
N#Cc1cccc(NC(=O)c2cc(C3CCCCN3S(=O)(=O)c3cccc4cccnc34)on2)c1 (configuration not stated)	none (no result: MCF10A rerep, SW480 rereplic)
CC(C)N(Cc1nccn1C)C(=O)c1cc(COc2ccc(-n3cncn3)cc2)on1	KB-V1 MDR tox inconclusive
COCCCn1c(SCC(=O)Nc2ccc(F)cc2)nc2c(sc3ccccc32)c1=O	none (no result: HT1080 IDH1KD tx, MCF10A rerep, HT1080-NT tox, SW480 rereplic)
CCc1ccc(OCC(=O)Nc2cccc3c2CCCC3)cc1	SW480 rereplic 7.3µM
CCCn1c(NC(=O)c2ccccc2Br)nc2ccccc21	HT1080 IDH1KD tx inconclusive, KB-3-1 cytotox inconclusive, MCF10A rerep inconclusive, KB-V1 MDR tox 9.2µM
CCCCN(CCCC)S(=O)(=O)c1ccc(NC(=O)c2ccc([N+](=O)[O-])cc2Cl)cc1	HT1080 IDH1KD tx inconclusive, KB-3-1 cytotox inconclusive, KB-V1 MDR tox 16.4µM
CCOc1ccc(S(=O)(=O)Nc2cc3c(C(=O)OC)c(COC)oc3c3ccccc23)cc1	KB-3-1 cytotox 3.66µM, KB-V1 MDR tox 14.6µM (no result: HT1080 IDH1KD tx, MCF10A rerep, HT1080-NT tox, SW480 rereplic)
C/C(=N\NC(=O)c1c[nH]c2ccccc12)c1ccco1	MCF10A rerep 2.3µM, SW480 rereplic 2.9µM
CCn1c(=S)[nH]c2cc(S(=O)(=O)N3CCCCC3)ccc21	KB-V1 MDR tox 13µM, HT1080-NT tox inconclusive
CCC(C)NC(=O)c1nc2c(nnn2Cc2ccccc2Cl)c(=O)[nH]1 (configuration not stated)	none
COc1ccc(CCn2c(NN)nc3c2c(=O)[nH]c(=O)n3C)cc1	HT1080 IDH1KD tx inconclusive, KB-3-1 cytotox 13µM, MCF10A rerep inconclusive, KB-V1 MDR tox inconclusive, HT1080-NT tox 8.2µM, SW480 rereplic 14.6µM
Cc1cc(C)nc(Nc2ncc(O)n2-c2ccc(C)c(Cl)c2)n1	none
NS(=O)(=O)c1ccc(N/N=C/c2cn(-c3ccccc3)nc2-c2ccccc2)c([N+](=O)[O-])c1	KB-3-1 cytotox inconclusive, KB-V1 MDR tox inconclusive
Cc1cc(C(C)(C)C)cc(C)c1S(=O)(=O)N1CC(=O)Nc2ccccc21	HT1080 IDH1KD tx inconclusive, MCF10A rerep 18.4µM, SW480 rereplic inconclusive
Cc1[nH]c2ccccc2c1C1N2CC3(C)CN1CC(C)(C2)C3=O (configuration not stated)	none (no result: HT1080 IDH1KD tx, MCF10A rerep, HT1080-NT tox, SW480 rereplic)
O=C1OCCN1C(=O)[C@H]1[C@H](c2ccccc2)C(c2cccc(Cl)c2)=NN1c1ccc(Br)cc1	MCF10A rerep inconclusive, SW480 rereplic 2.1µM
COc1ccc(S(=O)(=O)N2CCCCCC2)cc1C(=O)N(C)Cc1ccc(C(C)(C)C)cc1	HT1080 IDH1KD tx inconclusive, KB-3-1 cytotox inconclusive, MCF10A rerep 18.4µM, KB-V1 MDR tox inconclusive, HT1080-NT tox inconclusive
O=C(CSc1nc2c([nH]c3ccccc32)c(=O)n1-c1ccc(Cl)cc1)N1CCCCCC1	none (no result: HT1080 IDH1KD tx, MCF10A rerep, HT1080-NT tox, SW480 rereplic)
CCCCCc1nn2cc(-c3ccccc3)nc2s1	none (no result: HT1080 IDH1KD tx, MCF10A rerep, HT1080-NT tox, SW480 rereplic)

High-throughput results from PubChem.
